# Data from PubChem BioAssay (NCI).
# Compounds without any hit were thinned out: in the full panel of roughly 79,000, 15% have a hit. Values without a mark were called inactive. No stated cut-off is given here; in the data, active means growth inhibition above about 70%; inactive means the rest.
# Assay: NCI Yeast Anticancer Drug Screen. Data for the mlh1 rad18 strain (AID 175)
# Conditions: S. cerevisiae mlh1 rad18 strain growth inhibition; at 50.0 µM; hits give high values
# Procedure, shortened: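 Inhibition values reflect reduced growth of mutant yeast versus vehicle-treated controls following compound exposure; the mutations affect DNA damage repair.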
row,Structure (SMILES),growth inhibition [%]
1,Nc1ccc2ccccc2c1S(=O)(=O)O,-27
2,CCSCC1OC(n2cnc3c(=S)nc(N)[nH]c32)C(O)C1O (stereo not drawn),21.1
3,Cc1cc(Cc2cc(C)c(O)c(CN(C)C)c2)cc(CN(C)C)c1O,-7.05
4,Cc1cccc(N=Cc2ccc(N(CCC#N)S(=O)(=O)c3ccccc3)cc2C)c1,-9.2
5,CCOC(=O)C(CNCc1ccccc1)(c1ccccc1)c1ccccc1,2.45
6,N#CC(NC(=O)NCCCl)c1ccccc1 (stereo not drawn),2.6
7,C#CCCOC(=O)c1ccccc1OC(C)=O,5.15
8,CCOCCC(=O)OCCC(C)OC (stereo not drawn),-37.2
9,CC(C)C1CCC(C)(C(N)=O)C1 (stereo not drawn),-2.1
10,CC(=O)C1CCC2C3CCC4CC5(CCC4(C)C3C(=O)CC12C)NC(C(=O)O)CS5 (stereo not drawn),-1.35
11,COC(=O)NS(=O)(=O)C1=Cc2cccc3cccc1c23,8.4
12,CC(C)C1=C(Cc2ccccc2)C(=O)O/C1=C\c1ccc(O)c(Cl)c1,-20.1
13,COc1cccc(-n2cnc3c(SC)ncnc32)c1,1.6
14,Cc1ccc(S(=O)(=O)OI(O)CC(F)(F)F)cc1,25.9
15,O=C1CCCS(=O)(=O)CCC1,54.1
16,CC(=O)Nc1ccc(/C=C/c2csnn2)cc1,-3.2
17,COc1cccc2c1C(CO)N1C(C#N)C3CC(C(=O)O)C(C1C2)N3C (stereo not drawn),-2.45
18,O=C(O)c1ccc(CSc2ccccc2C(=O)O)cc1,33.8
